Assay outcomes (PubChem BioAssay)
bovine MsrA act – bovine MsrA enzyme activators, primary screen, biochemical, absorbance, HTS. Methionine sulfoxide reductase A (Bos taurus). AID 602163, 2012. activation, % at 10.6 µM. purified bovine MsrA, absorbance read-out. 360,000 compounds, 0.3% hits; in the data active means activation above about 7.5%
rCAG binder – binders of r(CAG) RNA repeats, primary screen, biochemical, fluorescence; r(CAG) RNA repeat, TO-PRO-1 dye displacement fluorescence; inhibition, % at 3 µM; 370,000 compounds, 1.3% hits;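 active means inhibition above the plate cutoff, the mean of all test compounds on that plate plus 3 SD, cut at about 35% in these data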;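 further: higher means more dye released from RNA so lower well fluorescence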
NadD block – inhibitors of S. aureus NadD, primary screen, biochemical, colorimetric, uHTS; Nicotinate-nucleotide adenylyltransferase NadD (Staphylococcus aureus N315); purified NadD enzyme, colorimetric absorbance read-out; AID 602399, 2012; 360,000 compounds, 0.78% hits; inhibition, % at 20 µM; in the data active means inhibition above about 26%
MsrA inhibitor – bovine MsrA enzyme inhibitors, primary screen, biochemical, absorbance, HTS. purified bovine MsrA, absorbance read-out. inhibition, % at 15.5 µM. 360,000 compounds, 0.75% hits. AID 651718, 2012; in the data active means inhibition above about 4.5%
rCAG bind conf – small molecules binding CAG repeat RNA – biochemical, fluorescence, confirmation; 4,300 compounds, 70% hits; shares compounds with rCAG binder; inhibition, % at 3 µM; r(CAG) RNA repeat, TO-PRO-1 dye displacement fluorescence; AID 652065, 2013;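 active means inhibition above a per-plate cutoff, the mean inhibition of sample wells plus 3 SD, cut at about 35% in these data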;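 further: loss of TO-PRO-1 fluorescence as compound displaces dye from 1x1 AA loop RNA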
DNA CAG counter – displacement of TO-PRO-1 from CAG DNA duplex, counter-screen for rCAG RNA repeat binder project, biochemical, fluorescence, TO-PRO-1 dye, d(CAG) DNA oligo; AID 652068, 2013; shares compounds with rCAG binder; inhibition, % at 3 µM; 4,300 compounds, 94% hits; d(CAG) DNA oligo TO-PRO-1 dye displacement;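 active means inhibition above its plate's cutoff, the mean test-well inhibition plus 3 SD, cut at about 4.8% in these data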;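 further: hits displace the dye from DNA and so lower well fluorescence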
Numbers stand for hits. A selection: hits, their analogues and other compounds. The true share with any hit is near 2.7%.

What do the screens show for `O=C(O)CN1C(=O)/C(=C\c2ccc(OC(=O)c3ccco3)cc2)SC1=S`?
bovine MsrA act: inactive; rCAG binder: inactive; NadD block: inactive; MsrA inhibitor: inactive

How did COc1ccc(CC(=O)NCCCSc2ccccc2)cc1OC do in these assays?
bovine MsrA act: inactive; rCAG binder: inactive; NadD block: inactive; MsrA inhibitor: inactive

What do the screens show for `Cc1n[nH]c(=O)c2c(NC(=O)CSc3nn(-c4ccc(F)cc4)c(=S)s3)oc(C)c12`?
bovine MsrA act: inactive; rCAG binder: 40; NadD block: inactive; MsrA inhibitor: inactive; rCAG bind conf: inactive; DNA CAG counter: 13

What do the screens show for `N#Cc1c(SCC(=O)Nc2nncs2)sc2c(O)cc(=O)[nH]c12`?
bovine MsrA act: inactive; rCAG binder: 62.3; NadD block: inactive; MsrA inhibitor: inactive; rCAG bind conf: 43.8; DNA CAG counter: 15.5

Results for CCn1c(SCC(=O)N/N=C(\C)c2ccncc2)nnc1-c1ccc(C)cc1 ?
bovine MsrA act: inactive; rCAG binder: inactive; NadD block: inactive; MsrA inhibitor: inactive

Results for COc1cccc(C(c2c(C)[nH]n(-c3ccccc3)c2=O)c2c(C)[nH]n(-c3ccccc3)c2=O)c1O ?
bovine MsrA act: inactive; rCAG binder: 38.5; NadD block: inactive; MsrA inhibitor: inactive; rCAG bind conf: inactive; DNA CAG counter: 11.7

Results for COc1ccc(/C=C2/S/C(=N/S(=O)(=O)Cc3ccccc3)NC2=O)cc1OC ?
bovine MsrA act: inactive; rCAG binder: 53; NadD block: inactive; MsrA inhibitor: inactive; rCAG bind conf: 44; DNA CAG counter: 12

What do the screens show for `COc1ccc(Cc2n[nH]c(=S)n2NC(=O)Nc2ccc(Cl)c(Cl)c2)cc1`?
bovine MsrA act: inactive; rCAG binder: 63; NadD block: inactive; MsrA inhibitor: inactive; rCAG bind conf: 37; DNA CAG counter: 15

What do the screens show for `CCCc1cc2c(OC(=O)CC)c(-c3ccc(C(=O)OCC)o3)c(=O)oc2cc1OC`?
bovine MsrA act: inactive; rCAG binder: 38; NadD block: inactive; MsrA inhibitor: inactive; rCAG bind conf: inactive; DNA CAG counter: 6.8

How did O=C(O)CN1C(=O)/C(=C\c2cccc(OCc3ccc(Cl)cc3)c2)SC1=S do in these assays?
bovine MsrA act: inactive; rCAG binder: 78; NadD block: inactive; MsrA inhibitor: inactive; rCAG bind conf: 91; DNA CAG counter: 64

Results for Cc1cc(C)c(C)c(S(=O)(=O)N2C(=S)NC(=O)C2CC(C)C)c1C (stereo unspecified) ?
bovine MsrA act: inactive; rCAG binder: 41; NadD block: inactive; MsrA inhibitor: inactive; rCAG bind conf: inactive; DNA CAG counter: 8.0

Results for CC(=O)Nc1ccc(S(=O)(=O)N(C)CC(=O)OC(C)C(=O)N(C)C2CCCCC2)cc1 (stereo unspecified) ?
bovine MsrA act: inactive; rCAG binder: inactive; NadD block: inactive; MsrA inhibitor: inactive

What do the screens show for `Cc1ccc(N2CC(C(=O)Nc3ccc(S(=O)(=O)Nc4nccs4)cc3)CC2=O)cc1` (stereo unspecified)?
bovine MsrA act: inactive; rCAG binder: 36.0; NadD block: inactive; MsrA inhibitor: inactive; rCAG bind conf: inactive; DNA CAG counter: 6.7

Results for COc1ccccc1NC(=S)N/N=C/c1ccc(O)cc1 ?
bovine MsrA act: inactive; rCAG binder: inactive; NadD block: inactive; MsrA inhibitor: inactive

Results for Cc1ccc(COc2ccc(/C=N/NC(=O)c3ccc(CN4CCOCC4)cc3)cc2)cc1 ?
bovine MsrA act: inactive; rCAG binder: inactive; NadD block: inactive; MsrA inhibitor: inactive

How did COc1cc(/C=C2/C(=O)c3cccc([N+](=O)[O-])c3C2=O)c(Br)cc1O do in these assays?
bovine MsrA act: inactive; rCAG binder: 59.8; NadD block: inactive; MsrA inhibitor: inactive; rCAG bind conf: 89.2; DNA CAG counter: 62.0

What do the screens show for `O=C(Nc1ccc2ccccc2c1)NC1CCCCN(Cc2ccc(Cl)cc2)C1=O` (stereo unspecified)?
rCAG binder: inactive
